Drawing on PubChem BioAssay (EPA / NIEHS), this text covers outcome and AC50 for seven compounds.

Active and inactive are the calls of the source. The calls were made as follows: active = hit-call score of the fitted dose curve at least 0.9, where 1 is the maximum; inactive = score below 0.9.

Read-out in experiment [1]: TIMP metallopeptidase inhibitor 1 (TIMP1), TIMP1 (gene 7076)
Briefly: BSK_hDFCGF_TIMP1: BioMAP Diversity Plus: hDFCGF Assay for TIMP metallopeptidase inhibitor 1 (TIMP1) Biomarker Activity (AID 2283062). The conditions noted are these: primary human foreskin fibroblasts; actives raise or lower the signal. Summed up: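 Human skin fibroblasts (primary), hDFCGF system; compound exposure 24 h; TIMP-1 by ELISA; bidirectional fit vs DMSO negative control; overt cytotoxicity by SRB in parallel wells.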

Read-out in experiment [2]: Vascular cell adhesion molecule 1 (VCAM1), VCAM1 (gene 7412)
Put plainly: BSK_hDFCGF_VCAM1: BioMAP Diversity Plus: hDFCGF Assay for Vascular cell adhesion molecule 1 (VCAM1) Biomarker Activity (AID 2283065).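 As to AC50: VCAM-1 protein level quantified by ELISA after 24 h chemical exposure.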 The conditions noted are these: primary human foreskin fibroblasts; actives raise or lower the signal. Summed up: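 Human foreskin fibroblast primary cells, chemical exposure 24 h; VCAM-1 by ELISA; bidirectional fit, DMSO = negative control/baseline.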

Read-out in experiment [3]: Plasminogen activator inhibitor-1 (PAI1), SERPINE1 (gene 5054)
Briefly: BSK_hDFCGF_PAI1: BioMAP Diversity Plus: hDFCGF Assay for Plasminogen activator inhibitor-1 (PAI1) Biomarker Activity (AID 2283066). The conditions noted are these: primary human foreskin fibroblasts; actives raise or lower the signal. Summed up:
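Human skin fibroblast cultures receive chemical for 24 h before PAI-1 is measured by ELISA; signal changes are fitted bidirectionally against DMSO-treated wells.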

Read-out in experiment [4]: Intercellular Adhesion Molecule 1 (ICAM1), ICAM1 (gene 3383)
Put plainly: BSK_KF3CT_ICAM1: BioMAP Diversity Plus: KF3CT Assay for Intercellular Adhesion Molecule 1 (ICAM1) Biomarker Activity (AID 2283067). The conditions noted are these: primary human keratinocytes with fibroblasts; actives raise or lower the signal. The essentials:
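ICAM-1 levels are measured by ELISA 24 h after dosing a primary human co-culture of keratinocytes and foreskin fibroblasts. Activity in either direction is fitted relative to DMSO vehicle.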

Read-out in experiment [5]: Interferon-gamma inducible Protein 10 (IP10), CXCL10 (gene 3627)
Briefly: BSK_KF3CT_IP10: BioMAP Diversity Plus: KF3CT Assay for Interferon-gamma inducible Protein 10 (IP10) Biomarker Activity (AID 2283068). The conditions noted are these: primary human keratinocytes with fibroblasts; actives raise or lower the signal. Summed up:
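Signal is secreted/surface IP-10 by ELISA in a human primary skin co-culture of keratinocytes and foreskin fibroblasts, taken 24 h post-dosing; DMSO served as negative control.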

Read-out in experiment [6]: Interleukin-1 alpha (IL1a), IL1A (gene 3552)
Briefly: BSK_KF3CT_IL1a: BioMAP Diversity Plus: KF3CT Assay for Interleukin-1 alpha (IL1a) Biomarker Activity (AID 2283070). The conditions noted are these: primary human keratinocytes with fibroblasts; actives raise or lower the signal. Summed up: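 Readout is IL-1a level by ELISA, compared bidirectionally with DMSO as baseline. Cells: human keratinocytes co-cultured with foreskin fibroblasts, harvested 24 h post-dose.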

Read-out in experiment [7]: Transforming growth factor beta 1 (TGFb1), TGFB1 (gene 7040)
Briefly: BSK_KF3CT_TGFb1: BioMAP Diversity Plus: KF3CT Assay for Transforming growth factor beta 1 (TGFb1) Biomarker Activity (AID 2283072). The conditions noted are these: primary human keratinocytes with fibroblasts; actives raise or lower the signal. The essentials: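 TGF-b1 ELISA on a 24 h dosed co-culture of human keratinocytes and foreskin fibroblasts; cytotoxicity tracked in parallel cultures by SRB staining.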

Read-out in experiment [8]: Matrix Metallopeptidase 9 (MMP9), MMP9 (gene 4318)
Briefly: BSK_KF3CT_MMP9: BioMAP Diversity Plus: KF3CT Assay for Matrix Metallopeptidase 9 (MMP9) Biomarker Activity (AID 2283074).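 As to AC50: MMP9 protein level quantified by ELISA in the co-culture.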 The conditions noted are these: primary human keratinocytes with fibroblasts; actives raise or lower the signal. Summed up: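 Values come from bidirectional fitting relative to DMSO of MMP-9 levels, which were measured by ELISA. Measurements were taken 24 h after chemical dosing of a keratinocyte and foreskin fibroblast co-culture.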

Read-out in experiment [9]: urokinase plasminogen activator (uPA), PLAU (gene 5328)
Put plainly: BSK_KF3CT_uPA: BioMAP Diversity Plus: KF3CT Assay for urokinase plasminogen activator (uPA) Biomarker Activity (AID 2283075). The conditions noted are these: primary human keratinocytes with fibroblasts; actives raise or lower the signal. The essentials: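 Values derive from bidirectional fitting against DMSO controls. Keratinocyte/foreskin fibroblast co-cultures received chemical; 24 h later uPA was detected by ELISA, with SRB total-protein staining in parallel wells for overt cytotoxicity.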

Read-out in a further experiment: CD40, CD40 (gene 958)
Briefly: BSK_LPS_CD40: BioMAP Diversity Plus: LPS Assay for CD40 Biomarker Activity (AID 2283076). The conditions noted are these: primary human HUVEC with PBMC; actives raise or lower the signal. The essentials:
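Cells were dosed, incubated 24 h, then assayed for CD40 by ELISA. Gain or loss of signal was analysed relative to DMSO controls. The culture paired human umbilical vein endothelium with peripheral blood mononuclear cells.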

Read-out in experiment [10]: E-selectin (Homo sapiens) (UniProt P16581)
Put plainly: BSK_LPS_Eselectin: BioMAP Diversity Plus: LPS Assay for Eselectin Biomarker Activity (AID 2283077). The conditions noted are these: primary human HUVEC with PBMC; actives raise or lower the signal. The essentials: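 Primary human vascular co-culture (endothelium plus PBMC) was dosed with chemical, then E-selectin quantified by ELISA at 24 h. Endpoint values derive from bidirectional curve fitting relative to DMSO.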

Read-out in experiment [11]: Interleukin-8 (IL8), CXCL8 (gene 3576)
Put plainly: BSK_LPS_IL8: BioMAP Diversity Plus: LPS Assay for Interleukin-8 (IL8) Biomarker Activity (AID 2283078). The conditions noted are these: primary human HUVEC with PBMC; actives raise or lower the signal. The essentials:
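Readout is IL-8 by ELISA, taken 24 h after compounds were added to LPS-stimulated endothelial/PBMC co-cultures. Both increases and decreases relative to DMSO control were scored through bidirectional fitting.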

Read-out in experiment [12]: Interleukin-1 alpha (IL1a), IL1A (gene 3552)
Put plainly: BSK_LPS_IL1a: BioMAP Diversity Plus: LPS Assay for Interleukin-1 alpha (IL1a) Biomarker Activity (AID 2283080). The conditions noted are these: primary human HUVEC with PBMC; actives raise or lower the signal. The essentials: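 ELISA read-out of IL-1 alpha from a human primary vascular co-culture (endothelium plus PBMC) under LPS, sampled 24 hours post-dosing. Activity was fitted in both directions relative to DMSO controls.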

Read-out in experiment [13]: Monocyte Chemoattractant Protein-1 (MCP1), CCL2 (gene 6347)
Briefly: BSK_LPS_MCP1: BioMAP Diversity Plus: LPS Assay for Monocyte Chemoattractant Protein-1 (MCP1) Biomarker Activity (AID 2283081).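 As to AC50: secreted MCP-1 protein quantified by ELISA in culture supernatant.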 The conditions noted are these: primary human HUVEC with PBMC; actives raise or lower the signal. Summed up:
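Human endothelial–PBMC co-cultures were dosed with chemical, then LPS-driven MCP-1 levels were quantified by ELISA at 24 h. Activity in either direction was fitted versus DMSO negative control.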

Read-out in experiment [14]: TIMP metallopeptidase inhibitor 2 (TIMP2), TIMP2 (gene 7077)
Briefly: BSK_KF3CT_TIMP2: BioMAP Diversity Plus: KF3CT Assay for TIMP metallopeptidase inhibitor 2 (TIMP2) Biomarker Activity (AID 2283071). The conditions noted are these: primary human keratinocytes with fibroblasts; actives raise or lower the signal. Summed up:
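Measurements come from ELISA detection of TIMP-2 at 24 hours in a dosed human keratinocyte and foreskin fibroblast co-culture. DMSO serves as negative control and baseline.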

Read-out in experiment [15]: C-C motif chemokine 2 (Homo sapiens) (UniProt P13500)
Put plainly: BSK_KF3CT_MCP1: BioMAP Diversity Plus: KF3CT Assay for Monocyte Chemoattractant Protein 1 (MCP1/CCL2) Biomarker Activity (AID 2283073). The conditions noted are these: primary human keratinocytes with fibroblasts; actives raise or lower the signal. Summed up:
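ELISA readout of MCP-1 after 24 h chemical dosing of a human skin primary co-culture of keratinocytes and foreskin fibroblasts. Activity was fitted in both directions against DMSO.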

A short description of experiment [16]: BSK_LPS_SRB: Viability Assessment in the BioMAP Diversity Plus: LPS Assay (AID 2283079).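 Also: total protein by sulforhodamine B absorbance as a cytotoxicity measure; measured one day after compound addition; fitted in both directions against DMSO so loss or gain of signal counts.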 The conditions noted are these: primary human HUVEC with PBMC. Summed up: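 Readout is SRB absorbance at 560 nm (0.1% stain, TCA-fixed parallel cultures) as a total-protein cytotoxicity measure. Cells: primary human umbilical vein endothelium plus peripheral blood mononuclear cells, 24 h after chemical exposure; DMSO served as baseline.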

Read-out in experiment [17]: Matrix Metallopeptidase 1 (MMP1), MMP1 (gene 4312)
Briefly: BSK_hDFCGF_MMP1: BioMAP Diversity Plus: hDFCGF Assay for Matrix Metallopeptidase 1 (MMP1) Biomarker Activity (AID 2283064). The conditions noted are these: primary human foreskin fibroblasts; actives raise or lower the signal. Summed up:
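Human foreskin fibroblasts exposed to chemical for 24 h; MMP1 detected by ELISA, with DMSO as baseline for bidirectional fitting.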

Experiment [18] in a line: BSK_KF3CT_SRB: Viability Assessment in the BioMAP Diversity Plus: KF3CT Assay (AID 2283069).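 Also: read 24 h after compound addition; fitted for both signal gain and loss against DMSO baseline.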 The conditions noted are these: primary human keratinocytes with fibroblasts. Summed up:
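Overt cytotoxicity is assessed as total protein by sulforhodamine B staining in parallel human skin co-cultures at 24 h after dosing. DMSO serves as negative control and baseline.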

Sequence of E-selectin (Homo sapiens) (P16581 whole entry, looked up): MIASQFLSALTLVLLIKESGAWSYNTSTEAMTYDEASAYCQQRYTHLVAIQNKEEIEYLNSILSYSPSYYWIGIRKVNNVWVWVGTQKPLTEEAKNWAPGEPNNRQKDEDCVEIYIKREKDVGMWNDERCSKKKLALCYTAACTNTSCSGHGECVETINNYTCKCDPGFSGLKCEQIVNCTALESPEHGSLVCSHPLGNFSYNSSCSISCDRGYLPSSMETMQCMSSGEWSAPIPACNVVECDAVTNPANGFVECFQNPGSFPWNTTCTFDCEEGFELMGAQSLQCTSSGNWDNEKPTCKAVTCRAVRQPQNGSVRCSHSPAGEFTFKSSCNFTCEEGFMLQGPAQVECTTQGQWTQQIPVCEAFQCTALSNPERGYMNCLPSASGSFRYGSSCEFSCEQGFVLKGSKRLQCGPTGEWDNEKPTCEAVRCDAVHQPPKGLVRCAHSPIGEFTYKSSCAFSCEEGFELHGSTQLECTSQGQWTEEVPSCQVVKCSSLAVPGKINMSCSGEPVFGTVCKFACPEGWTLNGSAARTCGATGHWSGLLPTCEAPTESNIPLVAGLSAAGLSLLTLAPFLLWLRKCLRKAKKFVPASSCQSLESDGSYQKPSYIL

Consider `CCCCC(CC)CO` (stereo unspecified), for which the outcome in experiment [1], in [2], in [3], in experiment [4], in experiment [5] and in experiment [6] was inactive. For the same compound, the outcome in [7] was “inactive”; in experiment [8], “inactive”; in experiment [9] it was “inactive”; with CD40, CD40 (gene 958), “inactive”; in [10], “inactive”; in experiment [11], “inactive”. Besides, the outcome in experiment [12] and in [13] was inactive.

Broadly, the AC50 is the midpoint of the concentration-response curve, whichever way the signal moves. For `C/C=C/c1ccc(OC)cc1`, the outcome in [1], in [2], in experiment [3], in [4], in experiment [5] and in experiment [6] was inactive. Further, the outcome in experiment [14] was “inactive”; in [7], “inactive”; in experiment [15], “inactive”; in experiment [8], “inactive”; in [9] it was “inactive”; with CD40, CD40 (gene 958) it was “inactive”. Moreover, the outcome in experiment [10], in experiment [11], in experiment [16] and in experiment [12] was inactive. In addition, the AC50 in experiment [13] was 13.8 µM (active).

`CSc1ccc(Oc2ccc(S(N)(=O)=O)cc2CN(C)C)cc1C`: the outcome in experiment [1], in experiment [17], in experiment [2], in [3], in experiment [4] and in experiment [5] was inactive. The outcome is “inactive” in [6]; “inactive” in [7]; “inactive” in experiment [8]; “inactive” in [9]; “inactive” with CD40, CD40 (gene 958); “inactive” in experiment [10]. The outcome in experiment [11], in experiment [12] and in experiment [13] was inactive.

Take `O=C(Oc1ccccc1)c1cccc(C(=O)Oc2ccccc2)c1`: the outcome in [1], in experiment [17], in experiment [2], in [3], in experiment [4] and in experiment [5] was inactive. For the same compound, the outcome in experiment [6] was “inactive”; in [7], “inactive”; in experiment [8], “inactive”; in [9], “inactive”; with CD40, CD40 (gene 958) it was “inactive”; in experiment [10] it was “inactive”. Also, the outcome in experiment [12] and in experiment [13] was inactive.

With `CC(=O)S[C@H](C(=O)N[C@H]1Cc2ccccc2[C@H]2CCC[C@@H](C(=O)O)N2C1=O)C(C)C`, the result in [1], in [2], in experiment [3], in [4], in experiment [5] and in experiment [18] was inactive. The outcome is “inactive” in [6]; “inactive” in [7]; “inactive” in [8]; “inactive” in experiment [9]; “inactive” with CD40, CD40 (gene 958); “inactive” in experiment [10]. For the same compound, the result in [11], in experiment [12] and in [13] was inactive.

`CCCCC(CC)COP(=O)(OCC(CC)CCCC)OCC(CC)CCCC` (stereo unspecified): the result in experiment [1], in [17], in [2], in [3], in experiment [4] and in experiment [5] was inactive. In addition, the outcome was “inactive” in [6]; “inactive” in experiment [14]; “inactive” in [7]; “inactive” in experiment [8]; “inactive” in [9]; “inactive” with CD40, CD40 (gene 958). In addition, the outcome in experiment [10], in experiment [12] and in [13] was inactive. The AC50 in experiment [11] is 5.39 µM (active).

Consider `O=C1OC(c2ccc(O)cc2)(c2ccc(O)cc2)c2ccccc21`, for which the outcome in experiment [1], in [3], in [4], in [5], in experiment [15] and in experiment [9] was inactive. Also, the outcome in experiment [10], in [12] and in experiment [13] was inactive. The concentration at half-maximal activity (AC50) in experiment [2] was 31.2 µM (active); in experiment [6] it was 28.8 µM (active); in [7] it was 12.6 µM (active); in experiment [8], 29.5 µM (active); with CD40, CD40 (gene 958), 31.5 µM (active); in experiment [11] it was 20 µM (active).
